Experimental data from ChEMBL document CHEMBL3988442, “University of Dundee, Small-Polar-MMV Screening Library” (2021).
Among all 48,000 compounds or so, about 13,000 (27%) showed an effect of 50% or more. The list shows a part of the results.

System: Wolbachia pipientis
Experiment: Anti-Wolbachia Cell-Based Screen
Format: functional
Design: scale not given: in the data most compounds retested in dose-response had high values
Conditions: 5 µM

SMILES | Percent Effect [%]
Cn1ccc(C(=O)N2CCOC(c3ccc(C(N)=O)cn3)C2)n1 (stereo not given) | 91.81
Cc1nc(C)n(CC2CCCCN2CCCN2CCCC2=O)n1 (stereo not given) | -1.453
CN(C)CC(=O)N1CCCC2(CCC(=O)N(CCc3c[nH]cn3)C2)C1 (stereo not given) | 10.28
CC(NC(=O)C1CCN(C(=O)C2CC2)CC1)c1nncn1C(C)C (stereo not given) | -33.62
CCC(O)CN1CCN(C(=O)c2cccn2Cc2ccccc2)CC1 (stereo not given) | -11.52
CNC(=O)[C@@]12CCO[C@@H]1CCN(S(=O)(=O)c1ccccc1C)C2 | -56.15
NC(=O)c1ccc(OCCCN2C[C@H](C3CC3)[C@@H](N)C2)cc1 | -11.21
CC(NC(=O)NCCCOC1CCCCC1)c1nncn1C (stereo not given) | 12.39
CN(Cc1nc(C2CC2)no1)C(=O)C1COc2ccccc2C1 (stereo not given) | 29.53
CN1CC(C(=O)N2CCN(c3cccc(Cl)c3)C(=O)C2)NC1=O (stereo not given) | 98.1
O=C(O)C(F)(F)F.OCCOCc1ncn2c1CN(Cc1cccs1)CCC2 | 0.3209
CCc1[nH]ncc1C(=O)N1CCCN(Cc2cnn(C(C)C)c2)CC1 | -9.524
CC(C)CS(=O)(=O)N1C[C@H]2C[C@H](C(=O)N3CCCC3)[C@@H](C1)O2 | 109.6
CCc1ccc(S(=O)(=O)N2CCCC(c3ncc[nH]3)C2)s1 (stereo not given) | -13.86
CN(CCCc1cnn(C)c1)Cc1cc2n(n1)CCCN(C)C2 | 94.13
O=C(NCCNc1ncccn1)C1CCN(C(=O)c2ccoc2)CC1 | 101.2
COCc1ccccc1CNc1nnc(C)c(C)c1C#N | -9.449
CC(C)n1ccc(-c2cc(C(=O)N3CCN(C)CC3)c3ccccn23)n1.O=C(O)C(F)(F)F | -12.81
Cc1c[nH]nc1C1CCCCN1C(=O)Cn1cc(Cl)cn1 (stereo not given) | -1.424
COC1CCCN(c2nc(C)nc3c2CCN(Cc2ccco2)CC3)C1 (stereo not given) | -0.6049
CC(NC(=O)N(C)Cc1ccsc1)c1ccc2c(c1)CCC(=O)N2 (stereo not given) | -10.24
CCc1ncc2c(n1)CN(C(=O)COC)C2 | 5.323
Cc1ccccc1CSCCn1nc2ccccn2c1=O | 8.414
CCc1n[nH]c(C2CN(C(=O)c3cc(C4CC4)on3)CCO2)n1 (stereo not given) | 117.8
Cc1ncsc1CN1CCn2c(COCC3CC3)cnc2C1C.O=C(O)C(F)(F)F (stereo not given) | 6.232
N#Cc1cc(NC(=O)c2cc[nH]n2)ccc1N1CCC(O)CC1 | -7.892
CC(C)c1nnc(NC(=O)NCc2ccnc(N(C)C)c2)s1 | -3.838

SMILES | Percent Effect [%]
O=C(CSCC1CC1)N1CCCN(Cc2ccc(F)cc2)CC1 | 113.6
COc1ccc(CNC(=O)N(Cc2ccc(F)cc2F)C2CC2)cn1 | 13.46
CCc1ccc(S(=O)(=O)N2CC3(COC(C)(C)OC3)C2)s1 | -8.267
O=C(O)C(F)(F)F.O=C(c1ccsc1)N1C[C@@H]2CCN(c3cccnc3)C[C@@H]2C1 | -7.879
COC(=O)CNC(=O)C1(N(C)Cc2ccccc2)Cc2ccccc2C1 | -5.057
CCn1nc(C)cc1C(=O)OCCNC(=O)c1ccccc1 | -11.83
Cc1cc(NC(=O)CN2CCc3cnc(C)nc3C2)on1 | -3.742
CCc1ccc(NS(=O)(=O)CC2=NC(=O)n3cccc3C2=O)cc1 | 11.57
CC(C)Nc1nc2c(c(NC3CC3)n1)CN(C(=O)c1ccnnc1)CC2 | 10.08
CNC(=O)C1CCCN(C(=O)C2CCC2)C1 (stereo not given) | -10.43
CCc1n[nH]c(C2CN(Cc3csc(C4CCCC4)n3)CCO2)n1 (stereo not given) | 5.778
Cc1nc(CN2CCC(O)(c3ccccc3F)CC2)c2ccccn12.O=C(O)CC(O)(CC(=O)O)C(=O)O | 94.96
CNC(=O)CS(=O)(=O)Cc1cc(Cl)c2c(c1)OCCCO2 | 7.566
COCCN1CCC2(CCCN(C(=O)c3ccoc3C)C2)C1=O (stereo not given) | -2.249
CCn1c(CN2CCC(O)(c3ccc4c(c3)OCO4)CC2)cnc1SC.O=C(O)CC(O)(CC(=O)O)C(=O)O | 113.8
CC(C)C(NC(=O)Nc1ccc(F)cc1)C(=O)N(C)C (stereo not given) | 92.8
Cc1cc(CN(C2CC2)C(C)C(C)C)on1 (stereo not given) | 26.3
CCc1ncnc2c1CCN(CCOC)CC2.O=C(O)C(F)(F)F | 104.9
CNC(=O)CCc1cc(C)nc(C2CCCCN2)n1 (stereo not given) | 122.2
COCCc1noc(-c2ccc(-c3ccc(N)nc3)nc2)n1 | 3.848
CNC(=O)c1ccc(CN(C)C(=O)Nc2nnc(C(C)C)s2)cc1 | 109.8
COCC1CC2(CCN(Cc3ccoc3)CC2)CN1Cc1ccccn1 (stereo not given) | 97.98
O=S(=O)(Nc1ccc(Oc2ccc3c(c2)OCO3)cc1)N1CCCCC1 | 108.9
Cl.Cl.O=C(NCc1cncc2c1CCN(C1CCOC1)C2)c1ccco1 (stereo not given) | 112.9
Cc1noc(C)c1CNC(=O)N1CCC(NS(C)(=O)=O)CC1 | -20.1
CC(C)Cc1noc(CN2CCOCC2)n1 | -2.166
Cn1cc(C(=O)NCc2ccc(N3CCNC(=O)C3)c(F)c2)cn1 | -29.09

SMILES | Percent Effect [%]
CCc1nnc(Nc2cccc(C3CCN(CCO)CC3)n2)s1 | -9.2
CCOC(=O)N1CCN(C(=O)C2Cc3ccccc3CN2C)CC1 (stereo not given) | 6.849
COC(=O)[C@H]1CN(S(C)(=O)=O)CCN1S(C)(=O)=O | -6.679
Cc1ccnc(C2CCN(C(=O)c3cnn(C)c3)C2)n1 (stereo not given) | 83.36
CC(CNC(=O)c1ccc(F)cc1Cl)N1CCCC1 (stereo not given) | 2.022
CN(CCc1ccccn1)c1cc(N2CCCCC2)ncn1 | -10.66
CN1CCN(C(=O)c2cc(NC(=O)c3ccccc3)n(C)n2)CC1 | 103.5
Cc1nn(C)c(Cl)c1C1CCCN1C(=O)c1cc[nH]n1 (stereo not given) | -2.963
COCCOc1ncccc1C(=O)N1CCCn2ncnc21 | -1.947
Cc1nn(C)c(C)c1C(=O)NC(C)CC(=O)c1cccs1 (stereo not given) | 89.66
Cc1cc(C)n(CC(C)NC2CCN(Cc3cccc(O)c3)CC2)n1 (stereo not given) | -0.5082
COc1ccc(CN2CCOC3(CCCN(c4cnccn4)C3)C2)cc1.O=C(O)C(F)(F)F.O=C(O)C(F)(F)F (stereo not given) | -2.164
O=C(O)C(F)(F)F.O=C([C@H]1COC[C@H]2CN(C3CCOCC3)C[C@H]21)N1CCC(F)CC1 | -1.372
CCOC(C(=O)N1CCn2c(CC)nnc2C1)c1ccccc1 (stereo not given) | 26.72
CN1CCN(CC2(O)CCCN(C(=O)Cc3cccc(O)c3)CC2)CC1 (stereo not given) | 188.6
Cc1cc(F)ccc1S(=O)(=O)NCc1[nH]ncc1Br | 19.22
Cc1nn(-c2ccccn2)c(C)c1[C@@H]1C=C[C@@H](NC(=O)NC(C)C)C1 | 4.559
CN(C)C(CNC(=O)c1cc2c([nH]c1=O)CCCC2=O)c1ccsc1 (stereo not given) | 7.24
COc1cccc(OCCNS(=O)(=O)Cc2ccccc2)c1 | 102.8
CCn1cc(S(=O)(=O)NC(=O)CCc2c[nH]c3ccccc23)cn1 | 5.036
Cn1ccnc1CC1CCCN(C(=O)Nc2cccn(C)c2=O)C1 (stereo not given) | -3.094
CN1CCCCc2c1nc1c(c2N)CCCC1 | 88.26
CC(C)NC(=O)N[C@H]1C[C@@H](Cc2cc(CN3CCOCC3)on2)C1(C)C | -0.1597
COc1ccc2nnc(CCCC(=O)NCCC3=CCCCC3)n2n1 | 8.382
Cc1cccc(NC(=O)Cn2ncc(SCC(N)=O)c(Cl)c2=O)c1C | -8.805
c1ccc2oc(CCCN3CCOC(Cn4cncn4)C3)nc2c1 (stereo not given) | 115.2
C=C(C)COc1cccc(C(=O)NCCCc2nnn[nH]2)c1 | 109

SMILES | Percent Effect [%]
O=C(NCc1cccc(F)c1)NCC(O)c1cccc(F)c1 (stereo not given) | 96.97
Cn1cnnc1C1CCCN(C(=O)NCCCn2cccn2)C1 (stereo not given) | 106.2
Cc1ccn(Cc2nc(C(C)OCC(C)C)no2)c(=O)c1 (stereo not given) | 12.04
CCCn1nc(C(=O)NCc2nnc3n2CCC3)ccc1=O | 10.17
Cc1nnc(NCc2cccc(OCc3ccccn3)c2)c(C#N)c1C | 115.9
CC(C)c1cc(NC(CO)CO)n2nccc2n1 | 17.2
Cc1ccsc1-c1nccn1CCN1CCCCC1CO (stereo not given) | 8.185
O=C(NCCC1=CCCCC1)C1CCN(c2ccc3nncn3n2)CC1 | 0.9872
COC[C@]12COC[C@H]1CN(C(=O)C1CC(F)(F)C1)C2 | -2.486
Cc1cc(C(=O)N2CCCC2)ccc1NCc1nc(CC(C)C)no1 | 81.12
Cc1ccc(NC2CCN(C(=O)CCC3CCCO3)CC2)nn1 (stereo not given) | -9.533
Cc1ccc([C@@H]2CN(C(=O)c3csc(C)n3)C[C@H]2NC(=O)C2CC2)cc1 | -2.75
CC(SCC(=O)NC(N)=O)c1ccccc1F (stereo not given) | -3.716
Cn1ncc2c(=O)[nH]c(CN3CCC(Cc4ccccc4)CC3)nc21 | -8.773
CCc1ncc(C(=O)N2CCn3c(CC)nnc3C2)s1 | -2.408
Cc1csc(CN(CC2CCCO2)C(=O)c2occc2C)n1 (stereo not given) | -7.004
COc1cccc(NC(=O)NCC(O)c2ccc(F)cc2F)c1 (stereo not given) | 109.6
CC[C@@]1(O)CCN(C(=O)c2ccc(CN3CCCCCC3)cc2)C[C@H]1O | -35.93
COc1ccc(S(=O)(=O)N2CCCC3(CCCN3S(C)(=O)=O)C2)cc1 (stereo not given) | -14.23
O=C(NCCn1ccnc1)NCc1ccc(N2CCCCCC2)nc1 | 15.34
COC1CCCN(C(=O)c2sc(CC(C)C)nc2C)C1 (stereo not given) | -1.564
CCn1ccnc1CN(C)Cc1nc(CCC(C)C)no1 | -3.993
CCSCCC(=O)NC1CCN(C(C)c2ccccc2)CC1 (stereo not given) | -12.67
CC(C)C(NC(=O)NCCNc1cnccn1)c1cccs1 (stereo not given) | 101.3
